# Laboratory results reported in publication PMC7862700, “An all-to-all approach to the identification of sequence-specific readers for epigenetic DNA modifications on cytosine”.
# Columns and labels:
# Test in all cases: DAPPL (digital affinity profiling via proximity ligation, sequencing); 10 mM Tris-HCl pH 7.5, 50 mM NaCl, 1 mM DTT, 4% glycerol, room temperature, 30 min; GST-TFs on glutathione beads, 16-mer random dsDNA library, 0.1% formaldehyde crosslink after washing; high values mean tight binding
# [1] = target: T1, FEV (Homo sapiens, UniProt Q99581 1-238); details: protein: recombinant; tags: N-terminal GST; dsDNA, one strand shown
# T1 sequence: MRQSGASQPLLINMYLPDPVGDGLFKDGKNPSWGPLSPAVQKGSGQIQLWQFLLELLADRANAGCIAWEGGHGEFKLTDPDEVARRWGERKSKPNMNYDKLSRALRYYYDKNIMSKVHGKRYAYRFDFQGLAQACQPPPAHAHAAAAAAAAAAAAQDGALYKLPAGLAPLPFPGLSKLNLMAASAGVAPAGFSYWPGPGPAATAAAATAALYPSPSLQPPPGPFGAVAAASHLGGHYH
# Summary of the method: (§1)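 Binding signal is each hexamer's read frequency for a factor divided by its frequency in the tag-only sample. The factors were GST-fused human transcription factors from yeast, captured on glutathione beads, DNA-barcoded and pooled with that sample. Pools were incubated with 200 nmole of a random double-stranded 16-mer DNA library in Tris/NaCl/DTT/glycerol buffer at room temperature for 30 min, then washed, crosslinked with 0.1% formaldehyde, proximity-ligated with BsaI/T4 ligase (1 h, 37 °C), PCR-amplified and sequenced on an Illumina NextSeq500.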
# [2] = target: ETV5 (Homo sapiens, UniProt P41161 1-510); details: protein: recombinant; tags: N-terminal GST; dsDNA, one strand shown
# Summary of the method: as §1
# [3] = target: HSF1 (Homo sapiens, UniProt Q00613 1-529); details: protein: recombinant; tags: N-terminal GST; chain copies: 3; dsDNA, one strand shown
# Summary of the method: as §1
# [4] = target: T2, SPIC (Homo sapiens, UniProt Q8N5J4 1-248); details: protein: recombinant; tags: N-terminal GST; dsDNA, one strand shown
# T2 sequence: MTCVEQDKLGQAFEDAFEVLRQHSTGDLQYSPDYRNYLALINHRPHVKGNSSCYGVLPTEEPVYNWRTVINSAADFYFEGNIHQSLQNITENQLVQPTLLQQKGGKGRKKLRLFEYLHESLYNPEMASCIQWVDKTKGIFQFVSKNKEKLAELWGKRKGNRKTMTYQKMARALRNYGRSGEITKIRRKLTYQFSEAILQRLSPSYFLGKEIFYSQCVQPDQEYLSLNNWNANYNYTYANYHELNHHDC
# Summary of the method: as §1
# [5] = target: ELF4 (Homo sapiens, UniProt Q99607 1-663); details: protein: recombinant; tags: N-terminal GST; dsDNA, one strand shown
# Summary of the method: as §1
# [6] = target: T3, ELK4 (Homo sapiens, UniProt P28324-2 1-405); details: protein: recombinant; tags: N-terminal GST; dsDNA, one strand shown
# T3 sequence: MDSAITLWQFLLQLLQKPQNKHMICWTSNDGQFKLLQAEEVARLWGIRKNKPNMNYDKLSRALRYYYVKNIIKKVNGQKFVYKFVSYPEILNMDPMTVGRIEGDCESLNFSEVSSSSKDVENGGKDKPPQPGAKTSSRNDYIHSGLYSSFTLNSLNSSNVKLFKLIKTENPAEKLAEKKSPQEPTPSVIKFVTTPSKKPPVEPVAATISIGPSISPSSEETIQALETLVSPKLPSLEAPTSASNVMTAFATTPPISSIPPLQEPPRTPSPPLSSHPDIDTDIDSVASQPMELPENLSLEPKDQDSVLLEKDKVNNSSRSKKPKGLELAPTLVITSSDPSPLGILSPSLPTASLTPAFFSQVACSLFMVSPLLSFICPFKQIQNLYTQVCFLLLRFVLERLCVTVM
# Summary of the method: as §1
# [7] = target: T4, ETV2 (Homo sapiens, UniProt O00321 1-342); details: protein: recombinant; tags: N-terminal GST; dsDNA, one strand shown
# T4 sequence: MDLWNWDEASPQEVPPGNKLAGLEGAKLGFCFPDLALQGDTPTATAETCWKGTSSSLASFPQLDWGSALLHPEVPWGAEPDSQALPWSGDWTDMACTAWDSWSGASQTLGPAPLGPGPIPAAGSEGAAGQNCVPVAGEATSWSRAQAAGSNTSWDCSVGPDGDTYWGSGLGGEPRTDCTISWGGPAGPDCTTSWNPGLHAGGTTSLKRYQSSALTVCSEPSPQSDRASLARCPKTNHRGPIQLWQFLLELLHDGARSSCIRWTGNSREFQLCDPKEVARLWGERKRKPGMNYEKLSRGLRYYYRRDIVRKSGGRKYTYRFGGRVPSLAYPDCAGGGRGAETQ
# Summary of the method: as §1
# [8] = target: T5, ELF3 (Homo sapiens, UniProt P78545 1-371); details: protein: recombinant; tags: N-terminal GST; dsDNA, one strand shown
# T5 sequence: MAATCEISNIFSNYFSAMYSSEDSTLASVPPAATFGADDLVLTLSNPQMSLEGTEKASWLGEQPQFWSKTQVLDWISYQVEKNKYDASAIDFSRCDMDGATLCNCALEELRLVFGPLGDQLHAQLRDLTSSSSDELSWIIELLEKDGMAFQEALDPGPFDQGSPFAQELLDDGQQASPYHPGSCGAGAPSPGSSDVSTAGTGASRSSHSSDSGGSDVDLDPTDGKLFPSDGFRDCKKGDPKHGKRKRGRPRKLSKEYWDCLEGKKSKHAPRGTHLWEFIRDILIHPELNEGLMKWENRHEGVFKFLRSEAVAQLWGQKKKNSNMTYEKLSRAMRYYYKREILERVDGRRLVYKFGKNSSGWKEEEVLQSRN
# Summary of the method: as §1
# [9] = target: CRX (Homo sapiens, UniProt O43186 1-299); details: protein: recombinant; tags: N-terminal GST; dsDNA, one strand shown
# Summary of the method: as §1
# [10] = target: ETV1 (Homo sapiens, UniProt P50549 1-477); details: protein: recombinant; tags: N-terminal GST; dsDNA, one strand shown
# Summary of the method: as §1
# [11] = target: T6, ERF (Homo sapiens, UniProt P50548 1-548); details: protein: recombinant; tags: N-terminal GST; dsDNA, one strand shown
# T6 sequence: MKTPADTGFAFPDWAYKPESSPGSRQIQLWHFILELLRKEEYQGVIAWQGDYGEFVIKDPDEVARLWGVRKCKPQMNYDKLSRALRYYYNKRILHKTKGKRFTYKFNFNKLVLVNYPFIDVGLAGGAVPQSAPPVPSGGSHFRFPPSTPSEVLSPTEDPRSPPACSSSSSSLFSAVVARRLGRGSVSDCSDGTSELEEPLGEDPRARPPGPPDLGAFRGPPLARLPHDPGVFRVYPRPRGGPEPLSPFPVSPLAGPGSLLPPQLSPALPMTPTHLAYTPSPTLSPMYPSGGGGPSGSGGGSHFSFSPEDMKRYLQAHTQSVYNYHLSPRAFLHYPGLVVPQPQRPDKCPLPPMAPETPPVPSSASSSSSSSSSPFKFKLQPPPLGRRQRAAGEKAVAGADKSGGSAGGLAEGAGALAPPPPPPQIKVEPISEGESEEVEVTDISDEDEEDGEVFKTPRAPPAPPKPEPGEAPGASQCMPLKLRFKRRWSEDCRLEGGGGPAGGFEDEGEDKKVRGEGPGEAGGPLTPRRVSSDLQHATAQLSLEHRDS
# Summary of the method: as §1
# [12] = target: T7, ETV3L (Homo sapiens, UniProt Q6ZN32 1-361); details: protein: recombinant; tags: N-terminal GST; dsDNA, one strand shown
# T7 sequence: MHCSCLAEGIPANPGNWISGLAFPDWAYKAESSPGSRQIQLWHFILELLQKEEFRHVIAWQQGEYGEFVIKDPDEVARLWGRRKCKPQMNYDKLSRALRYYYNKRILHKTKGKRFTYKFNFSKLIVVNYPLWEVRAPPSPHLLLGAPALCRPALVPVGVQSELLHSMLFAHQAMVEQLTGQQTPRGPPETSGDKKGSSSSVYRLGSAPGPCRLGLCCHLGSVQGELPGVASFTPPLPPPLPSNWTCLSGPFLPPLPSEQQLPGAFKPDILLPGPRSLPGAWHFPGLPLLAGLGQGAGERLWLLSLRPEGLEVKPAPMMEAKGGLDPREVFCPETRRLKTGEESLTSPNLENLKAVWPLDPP
# Summary of the method: as §1
# [13] = target: T8, ETS2 (Homo sapiens, UniProt P15036 1-469); details: protein: recombinant; tags: N-terminal GST; dsDNA, one strand shown
# T8 sequence: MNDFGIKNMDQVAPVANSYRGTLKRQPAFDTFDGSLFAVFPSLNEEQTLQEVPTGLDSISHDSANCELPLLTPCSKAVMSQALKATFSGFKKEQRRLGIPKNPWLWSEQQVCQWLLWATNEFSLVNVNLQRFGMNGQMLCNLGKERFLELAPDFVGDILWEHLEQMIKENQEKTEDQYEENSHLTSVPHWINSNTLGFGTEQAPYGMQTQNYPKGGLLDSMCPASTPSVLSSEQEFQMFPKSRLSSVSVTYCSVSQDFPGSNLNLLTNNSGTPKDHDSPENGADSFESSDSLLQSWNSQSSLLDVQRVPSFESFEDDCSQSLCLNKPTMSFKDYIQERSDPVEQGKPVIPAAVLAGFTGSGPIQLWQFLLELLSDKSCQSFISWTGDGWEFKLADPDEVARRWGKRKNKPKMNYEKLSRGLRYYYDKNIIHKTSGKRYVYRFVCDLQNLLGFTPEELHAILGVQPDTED
# Summary of the method: as §1
# [14] = target: T9, SPDEF (Homo sapiens, UniProt O95238 1-335); details: protein: recombinant; tags: N-terminal GST; dsDNA, one strand shown
# T9 sequence: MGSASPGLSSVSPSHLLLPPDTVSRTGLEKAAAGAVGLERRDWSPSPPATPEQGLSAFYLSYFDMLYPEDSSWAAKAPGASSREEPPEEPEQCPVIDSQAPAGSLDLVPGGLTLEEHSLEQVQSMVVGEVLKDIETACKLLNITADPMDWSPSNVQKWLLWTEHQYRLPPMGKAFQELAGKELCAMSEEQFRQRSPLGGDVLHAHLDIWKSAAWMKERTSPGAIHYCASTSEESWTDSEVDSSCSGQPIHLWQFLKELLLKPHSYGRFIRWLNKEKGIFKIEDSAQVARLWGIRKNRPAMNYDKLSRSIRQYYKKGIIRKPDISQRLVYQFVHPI
# Summary of the method: as §1
# [15] = target: T10, ETV7 (Homo sapiens, UniProt Q9Y603 1-341); details: protein: recombinant; tags: N-terminal GST; dsDNA, one strand shown
# T10 sequence: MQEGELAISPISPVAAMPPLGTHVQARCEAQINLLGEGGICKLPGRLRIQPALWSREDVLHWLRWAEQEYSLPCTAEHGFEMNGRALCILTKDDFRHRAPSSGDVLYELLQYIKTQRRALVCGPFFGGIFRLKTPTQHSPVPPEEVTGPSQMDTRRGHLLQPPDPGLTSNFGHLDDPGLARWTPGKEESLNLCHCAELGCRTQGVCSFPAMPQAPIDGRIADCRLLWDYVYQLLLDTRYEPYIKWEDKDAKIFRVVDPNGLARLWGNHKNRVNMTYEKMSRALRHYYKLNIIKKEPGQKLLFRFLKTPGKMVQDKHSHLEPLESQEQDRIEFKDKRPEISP
# Summary of the method: as §1
# [16] = target: T11, ELF5 (Homo sapiens, UniProt Q9UKW6-2 1-255); details: protein: recombinant; tags: N-terminal GST; dsDNA, one strand shown
# T11 sequence: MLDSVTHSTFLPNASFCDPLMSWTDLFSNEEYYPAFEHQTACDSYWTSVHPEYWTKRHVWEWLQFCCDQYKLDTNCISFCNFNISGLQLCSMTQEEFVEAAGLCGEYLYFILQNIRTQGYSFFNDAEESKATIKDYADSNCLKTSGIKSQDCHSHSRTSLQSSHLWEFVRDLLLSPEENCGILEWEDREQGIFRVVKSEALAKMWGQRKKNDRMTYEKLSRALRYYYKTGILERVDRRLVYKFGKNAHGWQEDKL
# Summary of the method: as §1
# [17] = target: T12, ETV3 (Homo sapiens, UniProt P41162-2 1-143); details: protein: recombinant; tags: N-terminal GST; dsDNA, one strand shown
# T12 sequence: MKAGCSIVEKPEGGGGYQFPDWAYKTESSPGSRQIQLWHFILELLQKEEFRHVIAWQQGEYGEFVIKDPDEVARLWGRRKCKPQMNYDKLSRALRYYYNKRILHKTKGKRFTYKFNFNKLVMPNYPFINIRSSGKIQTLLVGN
# Summary of the method: as §1
# [18] = target: ETV6 (Homo sapiens, UniProt P41212 1-452); details: protein: recombinant; tags: N-terminal GST; dsDNA, one strand shown
# Summary of the method: as §1
# Sequence of ETV6 (P41212 whole entry): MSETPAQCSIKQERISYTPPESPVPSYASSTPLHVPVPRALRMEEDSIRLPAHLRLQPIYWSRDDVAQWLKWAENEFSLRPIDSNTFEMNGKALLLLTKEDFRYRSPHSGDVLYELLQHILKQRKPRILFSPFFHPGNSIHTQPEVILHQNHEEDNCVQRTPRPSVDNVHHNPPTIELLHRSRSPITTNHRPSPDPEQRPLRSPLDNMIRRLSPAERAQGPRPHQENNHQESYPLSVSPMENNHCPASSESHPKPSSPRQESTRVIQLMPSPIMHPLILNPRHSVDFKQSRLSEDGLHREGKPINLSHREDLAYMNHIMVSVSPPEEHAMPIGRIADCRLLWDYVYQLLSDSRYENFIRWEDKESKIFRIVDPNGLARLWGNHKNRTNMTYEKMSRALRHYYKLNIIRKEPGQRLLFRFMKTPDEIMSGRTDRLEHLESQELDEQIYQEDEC
# Sequence of ETV5 (P41161 whole entry): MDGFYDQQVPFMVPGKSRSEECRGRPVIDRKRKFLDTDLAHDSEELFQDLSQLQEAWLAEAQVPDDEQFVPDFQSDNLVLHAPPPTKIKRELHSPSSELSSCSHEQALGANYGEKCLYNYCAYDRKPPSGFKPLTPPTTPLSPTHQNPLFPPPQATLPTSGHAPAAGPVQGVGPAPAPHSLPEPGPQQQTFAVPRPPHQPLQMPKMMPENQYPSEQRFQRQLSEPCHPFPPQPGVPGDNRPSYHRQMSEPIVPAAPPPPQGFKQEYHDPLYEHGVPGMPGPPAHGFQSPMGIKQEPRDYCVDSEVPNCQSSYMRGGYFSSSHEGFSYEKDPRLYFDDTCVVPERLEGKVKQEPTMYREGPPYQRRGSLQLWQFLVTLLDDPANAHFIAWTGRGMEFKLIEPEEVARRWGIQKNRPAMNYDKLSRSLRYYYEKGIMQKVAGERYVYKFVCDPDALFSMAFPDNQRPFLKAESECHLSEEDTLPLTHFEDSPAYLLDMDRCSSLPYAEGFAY
# Sequence of HSF1 (Q00613 whole entry): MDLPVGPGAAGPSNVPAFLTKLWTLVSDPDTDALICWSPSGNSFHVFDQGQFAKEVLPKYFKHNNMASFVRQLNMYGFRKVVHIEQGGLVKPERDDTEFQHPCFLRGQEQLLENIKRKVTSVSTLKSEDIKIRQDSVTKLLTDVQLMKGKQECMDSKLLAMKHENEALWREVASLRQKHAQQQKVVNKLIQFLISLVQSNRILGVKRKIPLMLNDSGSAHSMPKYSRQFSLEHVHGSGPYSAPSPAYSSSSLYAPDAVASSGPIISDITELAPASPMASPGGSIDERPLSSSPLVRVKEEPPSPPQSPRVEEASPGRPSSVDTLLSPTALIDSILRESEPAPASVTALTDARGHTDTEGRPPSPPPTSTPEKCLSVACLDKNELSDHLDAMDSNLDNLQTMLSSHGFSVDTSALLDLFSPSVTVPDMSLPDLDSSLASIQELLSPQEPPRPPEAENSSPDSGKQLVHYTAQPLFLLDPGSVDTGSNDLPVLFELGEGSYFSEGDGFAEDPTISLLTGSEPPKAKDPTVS
# Sequence of ETV1 (P50549 whole entry): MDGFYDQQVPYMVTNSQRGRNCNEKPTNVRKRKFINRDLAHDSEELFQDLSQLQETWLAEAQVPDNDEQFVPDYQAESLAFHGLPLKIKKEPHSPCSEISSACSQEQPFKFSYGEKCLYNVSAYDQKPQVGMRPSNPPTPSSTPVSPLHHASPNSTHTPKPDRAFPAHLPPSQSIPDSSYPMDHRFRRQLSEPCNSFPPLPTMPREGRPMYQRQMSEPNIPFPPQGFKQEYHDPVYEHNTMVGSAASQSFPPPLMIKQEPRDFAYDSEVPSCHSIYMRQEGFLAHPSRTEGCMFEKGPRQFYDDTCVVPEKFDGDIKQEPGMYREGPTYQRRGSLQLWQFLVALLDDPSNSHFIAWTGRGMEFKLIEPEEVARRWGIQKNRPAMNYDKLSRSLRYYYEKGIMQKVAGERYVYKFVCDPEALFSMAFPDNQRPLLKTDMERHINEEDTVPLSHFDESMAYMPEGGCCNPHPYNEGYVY
# Sequence of ELF4 (Q99607 whole entry): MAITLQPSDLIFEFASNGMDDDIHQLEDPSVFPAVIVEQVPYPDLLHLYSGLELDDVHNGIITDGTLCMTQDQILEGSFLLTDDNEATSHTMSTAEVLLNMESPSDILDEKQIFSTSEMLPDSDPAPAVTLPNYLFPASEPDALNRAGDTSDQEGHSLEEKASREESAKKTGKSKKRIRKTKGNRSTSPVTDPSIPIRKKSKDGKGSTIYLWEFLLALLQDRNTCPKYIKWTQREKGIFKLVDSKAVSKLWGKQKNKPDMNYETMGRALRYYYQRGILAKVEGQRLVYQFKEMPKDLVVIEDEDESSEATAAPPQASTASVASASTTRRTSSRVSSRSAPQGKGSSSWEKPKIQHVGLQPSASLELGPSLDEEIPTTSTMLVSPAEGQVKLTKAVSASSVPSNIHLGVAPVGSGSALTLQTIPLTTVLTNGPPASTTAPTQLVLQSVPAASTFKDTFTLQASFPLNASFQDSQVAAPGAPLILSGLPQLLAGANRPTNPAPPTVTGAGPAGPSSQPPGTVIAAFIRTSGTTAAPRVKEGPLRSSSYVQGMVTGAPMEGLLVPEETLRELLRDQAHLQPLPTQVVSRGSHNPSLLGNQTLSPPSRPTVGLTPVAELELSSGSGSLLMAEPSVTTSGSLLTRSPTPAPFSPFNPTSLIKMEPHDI
# Sequence of CRX (O43186 whole entry): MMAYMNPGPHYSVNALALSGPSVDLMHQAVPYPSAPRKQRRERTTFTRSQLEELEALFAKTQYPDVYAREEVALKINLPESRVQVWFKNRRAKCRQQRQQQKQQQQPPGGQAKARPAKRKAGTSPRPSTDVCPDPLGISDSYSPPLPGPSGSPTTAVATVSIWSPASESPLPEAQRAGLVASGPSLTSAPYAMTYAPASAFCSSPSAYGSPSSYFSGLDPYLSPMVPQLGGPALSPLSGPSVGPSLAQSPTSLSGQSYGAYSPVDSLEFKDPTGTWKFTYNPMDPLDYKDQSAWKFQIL
sequence,measurement,setting,value
TGGGAT,binding signal,[1],"1.18 fold enrichment (6-mer frequency, TF over GST control)"
same,binding signal,[2],"1.19 fold enrichment (6-mer frequency, TF over GST control)"
same,binding signal,[3],"1.47 fold enrichment (6-mer frequency, TF over GST control)"
same,binding signal,[4],"1.17 fold enrichment (6-mer frequency, TF over GST control)"
same,binding signal,[5],"1.2 fold enrichment (6-mer frequency, TF over GST control)"
same,binding signal,[6],"1.39 fold enrichment (6-mer frequency, TF over GST control)"
same,binding signal,[7],"1.14 fold enrichment (6-mer frequency, TF over GST control)"
same,binding signal,[8],"1.12 fold enrichment (6-mer frequency, TF over GST control)"
same,binding signal,[9],"1.9 fold enrichment (6-mer frequency, TF over GST control)"
same,binding signal,[10],"1.25 fold enrichment (6-mer frequency, TF over GST control)"
same,binding signal,[11],"1.05 fold enrichment (6-mer frequency, TF over GST control)"
same,binding signal,[12],"1.15 fold enrichment (6-mer frequency, TF over GST control)"
same,binding signal,[13],"1.17 fold enrichment (6-mer frequency, TF over GST control)"
same,binding signal,[14],"1.17 fold enrichment (6-mer frequency, TF over GST control)"
same,binding signal,[15],"1.15 fold enrichment (6-mer frequency, TF over GST control)"
same,binding signal,[16],"1.2 fold enrichment (6-mer frequency, TF over GST control)"
same,binding signal,[17],"1.18 fold enrichment (6-mer frequency, TF over GST control)"
same,binding signal,[18],"1.23 fold enrichment (6-mer frequency, TF over GST control)"
